This excerpt belongs to a sample that is enriched for hits.
Tgondii IFNg: blocks Toxoplasma gondii growth in the presence of IFN-gamma. Toxoplasma gondii growth in IFN-gamma-treated host cells; active compounds read low. activity change, negative = inhibition, % (concentration not given with the values). 69,000 tested, 3.8% active. AID 1259416; in the data active means activity change below about -70%, passing the limit was not always enough;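 further: host cells are HeLa cells infected with Toxoplasma gondii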
Numbers stand for hits; ! = not confirmed by another sample.

Cc1ccc(CCNc2nc(-c3nnc(-c4ccccc4)o3)nc3ccccc23)cc1 was read as Tgondii IFNg inactive.
For CN(C)CCNC(=O)c1ccc(CSc2ncccn2)o1 the results were Tgondii IFNg inactive.
For COC(=O)C(NC(=O)c1cnn2ccn(C)c12)c1cccc(C)c1 (centres undefined) the results were Tgondii IFNg inactive.
Cc1nc(Cl)c(Cc2ccccc2)c(N2CCCC2)n1 was read as Tgondii IFNg inactive.
COc1ccc(-c2nc(C)c(CCNC(=O)C(=O)Nc3cccc(C)c3C)s2)cc1OC was read as Tgondii IFNg inactive.
Screening COc1ccc(C(=O)CCN2CCc3cc(OC)c(OC)cc3C2)cc1 returned Tgondii IFNg inactive.
For O[C@@H]1CN(c2ncnc3nc[nH]c23)CC[C@H]1c1ccc2c(c1)OCO2 the results were Tgondii IFNg inactive.
Screening Cc1ccc(-c2cn[nH]c2C2CCCN(C(=O)c3c[nH]c(=O)cn3)C2)cc1 (centres undefined) returned Tgondii IFNg inactive.
`O=C(C1CCCCn2nnnc21)N1CCc2[nH]nc(-c3ccccc3)c2C1` (centres undefined) gave Tgondii IFNg inactive.
CC(C)(C)c1ccc(-c2noc(CSc3ccccn3)n2)cc1 was read as Tgondii IFNg inactive.
`CCOc1cc(C(=O)NCCc2csc(-c3ccc(Cl)cc3)n2)cc(OCC)c1OCC` gave Tgondii IFNg inactive.
Screening Cc1n[nH]c(C)c1N=Nc1cc(Cl)cc(Cl)c1 returned Tgondii IFNg -91.6.
`Cc1ccc(S(=O)(=O)N2CCC3(CC2)CN(c2ccccc2)C3=O)cc1` gave Tgondii IFNg inactive.
For CCOc1ccc(CNC(=O)Cn2ncc3c(N4CCCCCC4)ncnc32)cc1OCC the results were Tgondii IFNg inactive.
`O=C(NC1COC2(CCNCC2)C1)c1ccc(F)cc1` (centres undefined) gave Tgondii IFNg inactive.
CC(C)CN(C[C@H]1N[C@H](CO)[C@@H]1c1ccccc1)C(=O)C1CCCCC1 was read as Tgondii IFNg inactive.
COc1ccccc1CN1C2CCCC1CC(NC(=O)N1CCOCC1)C2 (centres undefined) was read as Tgondii IFNg inactive.
`C=CCOCC12CCCOC1CCN(C(=O)c1cccs1)C2` (centres undefined) gave Tgondii IFNg inactive.
`Cc1cccc(S(=O)(=O)N2CCC3(CC2)C(=O)NCCN3Cc2ccccc2)c1` gave Tgondii IFNg inactive.
For COc1ccc(-n2cc(CNCc3cc(C)no3)c(-c3ccccc3Cl)n2)cc1 the results were Tgondii IFNg inactive.
For C1=C[C@H]2C[C@@H]1C[C@H]2CCn1ccnc1-c1cnc[nH]1 the results were Tgondii IFNg inactive.
`Cc1nc2sccn2c(=O)c1CCN1CCC(=C(c2ccc(F)cc2)c2ccc(F)cc2)CC1` gave Tgondii IFNg -77.1!.
For CN(C)CC1(O)CCCN(S(=O)(=O)N(C)Cc2ccccc2)CC1 (centres undefined) the results were Tgondii IFNg -78.
CCCc1ccc(S(=O)(=O)N2CCc3nc(-c4cccc(OC)c4)sc3C2)cc1 was read as Tgondii IFNg inactive.
`CCOC(=O)NC(=S)c1ccc(OC)cc1` gave Tgondii IFNg inactive.
COc1cc(-c2ncn(/C=C\C(=O)OC(C)C)n2)cc(C(F)(F)F)c1 was read as Tgondii IFNg -85.
`CCN(CC)c1ncnc2c1cnn2CC(=O)NCCOC` gave Tgondii IFNg inactive.
`C1=C(c2ccccc2)CC(c2ccccc2)=NN=C1c1ccccc1` gave Tgondii IFNg -87.
For Cc1ncc(CN2CCC(c3nn(C)c(=O)n3-c3ccccc3)CC2)s1 the results were Tgondii IFNg inactive.
Screening CCc1ccccc1OC1CN(C(=O)Cc2nn[nH]n2)C1 returned Tgondii IFNg inactive.
`Cc1ccc(NC(=O)C(=O)NCCc2csc(-c3cccc(F)c3)n2)c(C)c1` gave Tgondii IFNg inactive.
`Cc1ccc2c(c1)cc(C(=O)Nc1ccc(C)c(S(=O)(=O)NC(C)C)c1)n2C` gave Tgondii IFNg inactive.
O=C(c1ccncc1)N1CCCC(c2nc(-c3cccnc3)no2)C1 (centres undefined) was read as Tgondii IFNg inactive.
Screening O=C1CCCc2c1c1ccccc1n2Cc1ccccc1 returned Tgondii IFNg inactive.
`C[C@@H]1CN([C@@H](C)CO)C(=O)c2cc(NS(=O)(=O)c3cn(C)cn3)ccc2O[C@@H]1CN(C)S(=O)(=O)c1ccc(F)cc1` gave Tgondii IFNg inactive.
Cc1cc(C(=O)N2CC(=O)N(C3CCCCC3)CC(OCc3ccccc3)C2)nc(C)n1 (centres undefined) was read as Tgondii IFNg inactive.
`C[C@H]1CN([C@@H](C)CO)C(=O)c2cc(NC(=O)Nc3cccc4ccccc34)ccc2O[C@H]1CN(C)S(=O)(=O)c1cccs1` gave Tgondii IFNg inactive.
CCN(CC)c1ncnc2c1cnn2CC(=O)Nc1cccc(F)c1 was read as Tgondii IFNg -75.
For CC(C)(C)Cn1c(N)nc2ccc(-c3[nH]c(C(C)(C)C)nc3-c3ccc(F)cc3)nc21 the results were Tgondii IFNg -83.1.
For CN1CCOCC2(CCCN(C(=O)Cc3ccsc3)C2)C1 (centres undefined) the results were Tgondii IFNg inactive.
NC(=O)c1csc(-c2cccc3ccnn23)n1 was read as Tgondii IFNg -97.6.
NC(=O)C(c1ccccc1)C1CCCC1 (centres undefined) was read as Tgondii IFNg inactive.
Screening Cn1c(=O)n(CC(=O)N2CCCc3ccccc32)c2cccnc21 returned Tgondii IFNg inactive.
`C[C@@H]1CN([C@H](C)CO)C(=O)CCCn2nncc2CO[C@H]1CN(C)Cc1cccc2c1OCCCO2` gave Tgondii IFNg -88.
Screening CN1CCN2c3ccccc3Cc3ccccc3C2C1 (centres undefined) returned Tgondii IFNg inactive.
`COc1ccc(-c2nc(C)c(CCNC(=O)c3cccs3)s2)cc1` gave Tgondii IFNg inactive.
Screening CCOc1ccc2nc(NS(=O)(=O)c3ccc(NC(C)=O)cc3)sc2c1 returned Tgondii IFNg inactive.
COCCN1Cc2c(C(=O)N3CCCCCC3)ncn2-c2ccccc2S1(=O)=O was read as Tgondii IFNg inactive.
Screening O=C(c1cccs1)n1ccc(-c2nc3ccccc3s2)n1 returned Tgondii IFNg inactive.
Screening O=C(c1cscn1)N1CC[C@@H]2[C@H]1CCN2CC1CCOCC1 returned Tgondii IFNg inactive.
For Cc1ccc(C(=O)Nc2ccc(CN3CCN(C)CC3)c(C(F)(F)F)c2)cc1C#Cc1cnc2cccnn12 the results were Tgondii IFNg -79.
For CCCCC1CCC(C(=O)Nc2cc(C)nn2-c2ncnc3c2cnn3-c2ccc(C)cc2C)CC1 (centres undefined) the results were Tgondii IFNg inactive.
`COc1ccc(S(=O)(=O)N(C)Cc2nc(-c3cccc(Cl)c3)oc2C)cc1` gave Tgondii IFNg -99.
`Cc1nc(C)c(CC(=O)N2CCOc3ccc(CN4CCN(c5ccccn5)CC4)cc3C2)s1` gave Tgondii IFNg inactive.
`CNC(=O)C1CCCC12CCN(Cc1cn(C)nc1C)C2` (centres undefined) gave Tgondii IFNg inactive.
CO[C@H]1CN(C)C(=O)c2cc(NC(=O)c3ccccc3F)ccc2OC[C@H](C)N(CC2CCOCC2)C[C@H]1C was read as Tgondii IFNg inactive.
Screening CCN(Cc1ccncc1)C(=O)CCNC(=O)c1ccc(F)cc1 returned Tgondii IFNg inactive.
Screening Cc1ccc2nc(Cc3ccc(NC(=O)CCc4nc5ccccc5[nH]4)cc3)[nH]c2c1 returned Tgondii IFNg inactive.
Screening CC(=O)O[C@H]1CC[C@H]2[C@@H]3CCc4cc(O)ccc4[C@H]3CC[C@]12C returned Tgondii IFNg inactive.
CN(C)C/C=C/C(=O)Nc1cc2c(Nc3ccc(F)c(Cl)c3)ncnc2cc1O[C@H]1CCOC1 was read as Tgondii IFNg -75.

Screening results deposited in PubChem by Broad Institute.
